Our source for the growth values is PubChem BioAssay (NCI).

“And” between values parts separate entries of the source, which are not always exact repeats. Equal values may be shown once. The panel holds about 83,000 compounds, 20% with a hit somewhere; the sample as a whole holds those more often.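 The endpoint reported here, percent growth, reads 100 for growth as untreated, 0 for no net growth and -100 for all cells dead.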 The source made the active and inactive calls. Rule for the calls: active = growth percent below 10; inactive = the rest.

The test system of the assay is MDA-MB-468 breast. Kind of assay: NCI-60 one-dose screen, 48 h (100 = growth as untreated, 0 = no growth, -100 = all killed). The settings on record: 10 µM unless noted.

Consider `NCCc1ccc(OCc2ccccc2)c(OCc2ccccc2)c1`, for which the growth was 48.5% (inactive).
To `COC(=O)[C@@H](C)C[C@H](Cc1ccccc1)NC(=O)c1csc([C@@H](C[C@H](C(C)C)N(C)C(=O)[C@@H](NC(=O)[C@H]2CCCCN2C)C(C(F)(F)F)C(F)(F)F)OC(C)=O)n1` belongs 51.7% (inactive); to `CC1=C2C(=O)[C@](C)(CO)C=C2C(=O)[C@](C)(O)C12CC2`, -69.8% (active); to `O=C(Nc1ccc([N+](=O)[O-])cc1)C(Cl)(Cl)Cl`, 96.5% (inactive).
To `O=[N+]([O-])c1c(Br)sc(Br)c1[N+](=O)[O-]` belongs 1.55% (active); to `CC1=C[C@H]2O[C@@H]3C[C@H]4OC(=O)/C=C\C=C\[C@H]([C@@H](C)O)OCC/C(C)=C/C(=O)OC[C@@]2(CC1)[C@]4(C)[C@]31CO1`, -63.8% (active).
To `N#CC1c2ccccc2C=CN1C(=O)c1ccc(N(CCCl)CCCl)cc1` (configuration not stated) belongs 79.7% (inactive); to `Oc1c(Cl)cc(Cl)c2ccccc12.[Cu+2]`, 101% (inactive).
Take `O=[N+]([O-])c1ccc(OP(=O)(CCl)N(CCCl)CCCl)cc1` (configuration not stated): the growth is 101% (inactive).
As for `CCCCN(CCCC)P(=O)(Oc1ccccc1)Oc1ccccc1`, the growth is 39.2% (inactive).
To `S=P(NC1CCCCC1)(N1CC1)N1CC1` belongs 103% (inactive); to `Cc1cc(C(C)(C)C)ccc1O`, 99.3% (inactive).
With `Cc1cc(N(CCCl)CCCl)ccc1/C=N\NC(=O)c1ccncc1`, the growth is -45.6% (active).
Take `C[Se]/C=C1/C(=O)N(c2c(Cl)cccc2Cl)c2ccccc21`: the growth is -6.67% (active).
To `Cc1c2ccncc2c(C)c2c1[nH]c1ccccc12` belongs -54.9% (active).
To `C[C@]12CC[C@H]3[C@@H](CC=C4c5nc(-c6ccc(Br)cc6)sc5CC[C@@]43C)[C@@H]1CC[C@@H]2O` belongs 110% (inactive); to `Nc1c(F)cc(-c2nc3cc(F)ccc3[se]2)cc1F`, -39.8% (active); to `Clc1cccc(Cl)c1Cl`, 107% (inactive).
To `NC1CCc2cc(O)c(O)cc2C1` (configuration not stated) belongs 66% (inactive); to `CCCCCC1(CCBr)C(=O)NC(=O)NC1=O`, 103% (inactive).
In the case of `O=C1NC2(CCNCC2)Nc2ccccc21`, the growth was 98.8% (inactive).
To `O=C1C=C(N2CC2)c2ccccc2C1=O` belongs 24.6% (inactive); to `C[C@@H]1C[C@@H]([C@H](O)CC2CC(=O)NC(=O)C2)C(=O)[C@@H](C)C1`, 9.5% (active).
In the case of `CC1=C2C(=O)[C@H]3[C@@H](CC=C4C[C@@H](O)CC[C@@]43C)[C@@H]2CC[C@]12O[C@@H]1C[C@H](C)CN[C@H]1[C@H]2C`, the growth was 85.6% (inactive).
To `CC1(C)N=C(N)N=C(N)N1c1cccc(CCCCc2ccc(Cl)c(S(=O)(=O)F)c2)c1` belongs 75.8% (inactive); to `COc1cc(/C=C/[N+](=O)[O-])cc(OC)c1`, -61.2% (active).
To `COc1ccc(OC)c(/C=C(/C)[N+](=O)[O-])c1` belongs -40.8% (active).
To `CC[C@H](C)[C@H](NC(=O)N[C@@H](C)c1ccccc1)C(=O)N(C)[C@H](C[C@@H](OC(C)=O)c1nc(C(=O)N[C@@H](Cc2ccccc2)C[C@H](C)C(=O)OC)cs1)C(C)C` belongs -0.266% (active); to `O=C(c1ccccc1O)c1[nH]c(Cl)c(Cl)c1-n1c(C(=O)c2ccccc2O)cc(Cl)c1Cl`, -13.8% (active); to `Cc1cc(N(CCCl)CCCl)ccc1C=Nc1ccc2ccccc2c1`, -9.8% (active).
Turning to `COc1cc(CNCCc2ccc(Cl)cc2)cc(OC)c1O`, the growth is 43.5% (inactive).
To `CCCCCCCOC(C(=O)OCCN(CC)CC)(c1ccccc1)c1ccccc1` belongs 79.7% (inactive).
To `CCC(=O)C(CC(C)[N+](C)(C)C)(c1ccccc1)c1ccccc1` (configuration not stated) belongs 85.5% (inactive); to `CC1(C)N=C(N)N=C(N)N1c1ccc(OCCCCNC(=O)Nc2cccc(S(=O)(=O)F)c2)c(Cl)c1`, 40.9% (inactive); to `CCCCOC(N)=O`, 101% (inactive).
To `O=Cc1cn(Cc2ccccc2)c2ccccc12` belongs 2.33% (active).
Regarding `C[C@]12CCc3sc(Nc4ccc(F)cc4F)nc3C1=CC[C@@H]1[C@@H]2CC[C@]2(C)C(=O)CC[C@@H]12`, the growth was 23.3% (inactive).
To `CC(CC1CCCCC1)NCc1ccccc1` (configuration not stated) belongs 102% (inactive); to `Cc1cc[n+](CCc2ccccc2)cc1`, 61.2% (inactive) and 72.9% (inactive).
To `CC(=O)OC1CC2(O)C(CCC3(C)C(c4ccc(=O)oc4)CCC32O)C2(C)CCC(OC3OC(CO)C(O)C(O)C3O)C=C12` (configuration not stated) belongs -34.6% (active).
To `CC1CCCC(C[N+](C)(C)C)C1=O` (configuration not stated) belongs 97.3% (inactive); to `C=CC[PH+](c1ccccc1)c1ccccc1.C=CC[PH+](c1ccccc1)c1ccccc1.[Cl][Pt][Cl]`, -20.5% (active).
